This is an account of results in PubChem BioAssay.

The nature of assay [1]: MELAS cybrid and Rieske KO viability enhancers – cell-based, MELAS cybrids, Rieske KO mouse fibroblasts, CellTiter-Glo, primary screen (AID 1508586).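 Note: test concentration not given here; z relative to plate mean and SD of compound and empty wells.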 To be noted: low glucose. On the technique in general: Cellular ATP, detected with luciferase, serves as a proxy for viable cell number.
Assay [2] in a line: galactose survival enhancers in mitochondrial complex I cybrids – cell-based, galactose medium, ATP luminescence, primary screen (AID 1645843;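 active = z-score of at least 1.8 in each of two replicates, scored against plate mean and spread of sample wells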;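 note: positive z means more ATP and so rescue of galactose-driven cybrid death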). To be noted: complex I mutant cybrid cells, 72 h, stronger effect = higher value.
Where [3] appears, read: MELAS cybrid survival, CellTiter-Glo 48 h, stronger effect = higher value.
Where [4] appears, read: Rieske KO mouse fibroblast survival, CellTiter-Glo 72 h.

The structures appear in SMILES notation. Activity calls are given as the source filed them.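 Rule for the calls, unless noted: active = mean z-score across replicates of 1.96 or higher in either the MELAS or the Rieske mutant cell line; inactive = the rest.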

With `CCN(CC)CCNC(=O)c1cc(-c2cc(C)cs2)cc(S(=O)(=O)N2CCOCC2)c1`, the z-score is -0.44 (inactive) in assay [1] (setting [3]), -0.00741 in assay [1] (setting [4]) and 1.25 (inactive) in assay [2].

On to `O=C1N[C@@H](Cc2ccccc2)C(=O)N2CCN(C(=O)c3cccs3)C[C@H]12`, for which the z-score was -0.168 (inactive) in assay [1] (setting [3]), -0.046 in assay [1] (setting [4]) and -1.15 (inactive) in assay [2].

Turning to `COC(=O)c1c(NC(=O)C2CC2)c2cc(NC3CCOCC3)cnc2n1Cc1ccccc1`, the z-score is -0.892 (inactive) in assay [1] (setting [3]), 0.482 in assay [1] (setting [4]) and -0.845 (inactive) in assay [2].

For `CN(Cc1nc(-c2ccccc2)cs1)C1CCc2c(c(C(=O)N3CCSCC3)nn2C)C1` (stereo not drawn), the z-score was 0.0592 (inactive) in assay [1] (setting [3]), 0.0851 in assay [1] (setting [4]) and 0.7 (inactive) in assay [2].

As for `CCN1CCN(C(=O)c2cc(-c3cc(C)cs3)cc(S(=O)(=O)N3CCOCC3)c2)CC1`, the z-score in assay [1] (setting [3]) is -0.416 (inactive); in assay [1] (setting [4]) it was -0.432; in assay [2], 2.05 (inactive).

As for `O=C(NCC1CCCO1)[C@@H]1C[C@H](CN2CCOCC2)CN(Cc2ccc3ccccc3c2)C1` (stereo partly drawn), the z-score was -0.349 (inactive) in assay [1] (setting [3]), -0.753 in assay [1] (setting [4]) and 0.17 (inactive) in assay [2].

As to `CN1CCCc2cc(C(=O)N3CC(=O)N(Cc4ccccc4)CC(OCc4ccccn4)C3)ccc21` (stereo not drawn), the values for the z-score in assay [1] (setting [3]), in assay [1] (setting [4]) and in assay [2] were -0.626 (inactive), -0.731 and 0.21 (inactive), respectively.

With `O=C(C1COc2ccccc2C1)N1CC(=O)N(C2CCCCC2)CC(OCc2ccccn2)C1` (stereo not drawn), the figures for the z-score in assay [1] (setting [3]), in assay [1] (setting [4]) and in assay [2] were 0.04 (inactive), -1.17 and 2.08 (inactive), respectively.

For `CCCn1nc(C(=O)N2CCCCC2)c2c1CCC(NCc1cccnc1)C2` (stereo not drawn), the z-score in assay [1] (setting [3]) is -0.0243 (inactive); in assay [1] (setting [4]) it was -0.185; in assay [2] it was -1.06 (inactive).

In the case of `CC(C)C[C@@H]1NC(=O)[C@H]2CN(S(=O)(=O)c3cccc4ccccc34)CCN2C1=O`, the results for the z-score in assay [1] (setting [3]), in assay [1] (setting [4]) and in assay [2] were -0.496 (inactive), -0.159 and -0.92 (inactive), respectively.

For the compound `C=CCn1nc(C(=O)N2CCOCC2)c2c1CCC(NCc1ccc(Cl)s1)C2` (stereo not drawn), the z-score is -0.625 (inactive) in assay [1] (setting [3]), -0.989 in assay [1] (setting [4]) and 0.86 (inactive) in assay [2].

Consider `CCN1C(=O)N(CCc2ccccc2)C2(CCN(Cc3cnn(-c4ccccc4OC)c3)CC2)C1=O`, for which the results for the z-score in assay [1] (setting [3]), in assay [1] (setting [4]) and in assay [2] were 0.108 (inactive), 0.254 and -0.37 (inactive), respectively.

As to `Cc1ccccc1CN[C@H]1C[C@H]2C(=O)N[C@@H]([C@@H](C)O)C(=O)N2C1`, the z-score is 0.0812 (inactive) in assay [1] (setting [3]), -0.372 in assay [1] (setting [4]) and 0.715 (inactive) in assay [2].

On to `CN1CCCC1CCNC(=O)c1cc(-c2ccccc2)cc(S(=O)(=O)N2CCSCC2)c1` (stereo not drawn), for which the z-score in assay [1] (setting [3]) was -0.508 (inactive); in assay [1] (setting [4]) it was -0.0913; in assay [2], 0.505 (inactive).

For `O=C(Cn1cnc2ccccc21)N1CCc2c(cc(-c3cccc(Cl)c3)c(=O)n2CC2CC2)C1`, the results for the z-score in assay [1] (setting [3]), in assay [1] (setting [4]) and in assay [2] were 0.334 (inactive), -0.586 and -0.315 (inactive), respectively.

In the case of `COC(=O)c1c(NC(=O)C2CCCO2)c2cc(NCc3ccccn3)cnc2n1CCc1ccccc1` (stereo not drawn), the figures for the z-score in assay [1] (setting [3]), in assay [1] (setting [4]) and in assay [2] were -0.44 (inactive), -0.0393 and -0.87 (inactive), respectively.

Consider `CC(C)N1CCN(C(=O)c2cc(-c3ccccc3)cc(S(=O)(=O)N3CCSCC3)c2)CC1`, for which the figures for the z-score in assay [1] (setting [3]), in assay [1] (setting [4]) and in assay [2] were -0.246 (inactive), -0.306 and 1.2 (inactive), respectively.

In the case of `CC1=C(C(=O)N2CCc3c(c(C(=O)NCc4nccs4)nn3Cc3ccccc3)C2)OCCO1`, the values for the z-score in assay [1] (setting [3]), in assay [1] (setting [4]) and in assay [2] were -0.132 (inactive), 0.241 and 0.605 (inactive), respectively.

Regarding `CC(C)NS(=O)(=O)c1cc(NCc2cnn(C)c2)cc(C(=O)NCc2cn3ccccc3n2)c1`, the z-score in assay [1] (setting [3]) is -0.615 (inactive); in assay [1] (setting [4]) it was -0.511; in assay [2], 1.27 (inactive).

On to `CC1=C(C(=O)N2CC(=O)N(CC(C)C)CC(OCc3ccccc3)C2)OCCO1` (stereo not drawn), for which the z-score in assay [1] (setting [3]) is 0.636 (inactive); in assay [1] (setting [4]) it was -0.606; in assay [2], 0.39 (inactive).

For `O=C(NCCn1ccnc1)c1cc(NCC2CC=CCC2)cc(S(=O)(=O)N2CCCC2)c1` (stereo not drawn), the z-score is -0.174 (inactive) in assay [1] (setting [3]), -0.234 in assay [1] (setting [4]) and -0.94 (inactive) in assay [2].

As for `CC(C)/C=C/CNc1cc(C(=O)NCc2cn3ccccc3n2)cc(S(=O)(=O)NC(C)C)c1`, the values for the z-score in assay [1] (setting [3]), in assay [1] (setting [4]) and in assay [2] were 1.64 (inactive), -0.726 and -1.65 (inactive), respectively.

In the case of `CC(C)CNC(=O)[C@@H]1C[C@H](CN2CCOCC2)CN(Cc2ccc(O)cc2)C1`, the z-score in assay [1] (setting [3]) was -0.104 (inactive); in assay [1] (setting [4]) it was -0.186; in assay [2] it was -0.31 (inactive).

For `Cn1c2c(cc(Cc3ccccc3F)c1=O)CN(C(=O)c1ccc(C#CC(C)(C)O)o1)CC2`, the z-score was -0.447 (inactive) in assay [1] (setting [3]), 0.668 in assay [1] (setting [4]) and -0.48 (inactive) in assay [2].

Turning to `CCN(CC)C(=O)c1cc(-c2ccc(C)s2)cc(S(=O)(=O)N2CCOCC2)c1`, the z-score is -0.0477 (inactive) in assay [1] (setting [3]), 0.74 in assay [1] (setting [4]) and -0.44 (inactive) in assay [2].

As for `COc1ccccc1C(=O)N1CCN2C(=O)[C@H](CCCCN)NC(=O)[C@H]2C1`, the z-score in assay [1] (setting [3]) was 0.643 (inactive); in assay [1] (setting [4]), -0.574; in assay [2], -0.735 (inactive).
